Records with an inconclusive call do not appear. A number with no mark means an inactive call. The source made the active and inactive calls. Calls come from the whole dose curve.
Target: Nucleoprotein (Lymphocytic choriomeningitis virus (strain Armstrong)) (UniProt P09992)
Test: qHTS for Inhibitors of the Functional Ribonucleoprotein Complex (vRNP) of Lymphocytic Choriomeningitis Arenaviruses (LCMV): LCMV Primary Screen - GLuc reporter signal (AID 1347086); note: nearly all actives have a fitted effect of over 70% in size
Conditions: LCMV minigenome vRNP cell assay, Gaussia luciferase reporter; series mostly up to 57.5 µM; activity change, negative = inhibition: at the top concentration
% is set by controls: 0 for no effect and ±100 for the full control effect; potency is the fitted concentration of half-maximal effect.

Nucleoprotein (Lymphocytic choriomeningitis virus (strain Armstrong)), sequence (P09992 whole entry, looked up): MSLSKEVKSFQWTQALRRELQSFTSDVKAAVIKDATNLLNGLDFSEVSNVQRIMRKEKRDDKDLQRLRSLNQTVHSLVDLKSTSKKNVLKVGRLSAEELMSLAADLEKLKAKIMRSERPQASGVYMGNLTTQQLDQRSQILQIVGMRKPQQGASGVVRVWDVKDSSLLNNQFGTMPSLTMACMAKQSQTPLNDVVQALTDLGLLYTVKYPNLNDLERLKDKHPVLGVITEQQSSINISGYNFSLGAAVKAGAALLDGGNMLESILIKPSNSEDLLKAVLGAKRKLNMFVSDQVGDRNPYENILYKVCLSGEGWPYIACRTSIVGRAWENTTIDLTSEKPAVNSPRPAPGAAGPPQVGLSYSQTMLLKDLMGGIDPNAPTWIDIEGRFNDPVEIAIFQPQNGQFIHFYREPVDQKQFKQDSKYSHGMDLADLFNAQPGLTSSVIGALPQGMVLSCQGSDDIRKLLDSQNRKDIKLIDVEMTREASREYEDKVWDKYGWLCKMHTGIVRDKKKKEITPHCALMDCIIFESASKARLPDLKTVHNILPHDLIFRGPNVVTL

Row | Compound | Potency | activity change, negative = inhibition
1 | O=C1[C@H](Cc2ccc(O)cc2)N2C(=O)CCN(C(=O)NCc3ccccc3)[C@H]2CN1Cc1cccc2ccccc12 | 19.3 µM (active) | –
2 | Cc1cnc(Nc2ccc(F)cc2Cl)nc1-c1c[nH]c(C(=O)N[C@H](CO)c2cccc(Cl)c2)c1 | 17.2 µM (active) | –
3 | Cc1nn(Cc2ccccc2Cl)c(C)c1CN(C)CC(O)COc1ccc(Cl)cc1 (centres undefined) | – | -6.84%
4 | COc1c(N2CCNC(C)C2)c(F)cc2c(=O)c(C(=O)O)cn(C3CC3)c12 (centres undefined) | inactive | –
5 | c1ccc2[nH]ccc2c1 | – | 18.4%
6 | O=C(O)c1ccccn1 | – | 7.61%
7 | COc1ncnc(NS(=O)(=O)c2ccc(N)cc2)c1OC | – | 11.2%
8 | C[C@]12C[C@H](O)[C@H]3[C@@H](CCC4=CC(=O)CC[C@@]43C)[C@@H]1CC[C@@H]2C(=O)CO | inactive | –
9 | CC(=O)Oc1cccc(C)c1 | – | -8.35%
10 | CS(=O)(=O)c1cccc(CNc2nc(Nc3ccc4c(c3)CCC(=O)N4)ncc2C(F)(F)F)c1 | – | 3.38%
11 | COc1cc(S(N)(=O)=O)cc(C(=O)O)c1OC | – | 18.2%
12 | CCCN(CCC)c1c([N+](=O)[O-])cc(S(N)(=O)=O)cc1[N+](=O)[O-] | – | -24.9% [at 115 µM]
13 | C[C@@H](N)C(=O)O | – | 7.82%
14 | CC[C@@H](C)[C@H](NC(=O)[C@H](CC1CCCCC1)NC(=O)c1ccno1)C(=O)N1CCC2(CCc3ccccc32)CC1 | – | 3.9%
15 | O=C(O)c1ccccc1O | – | -0.114%
16 | Nc1nnnn1-c1ccccc1 | – | -1.3%
17 | CCN(CC)CCCCNc1nc2cc(Cl)c(Cl)cc2nc1-c1ccc(-c2cccs2)s1 | – | -1.45%
18 | COc1ncc(-c2ccc3nccc(-c4ccnnc4)c3c2)cc1NS(=O)(=O)c1ccc(F)cc1F | 0.0343 µM (active) | –
19 | O=C1NS(=O)(=O)c2ccccc21 | – | 20.9%
20 | C[C@H](CN1CCCC1)C(=O)c1ccc(C(F)(F)F)cc1 | – | 12.1%

Row | Compound | Potency | activity change, negative = inhibition
21 | CC(=O)NC(C)c1ccc(Oc2ccc(OC(C)C)cc2)cc1 (centres undefined) | – | 28%
22 | CCCCCCCC(=O)OCC(O)CO (centres undefined) | – | 9.84%
23 | CCCCOCCOc1nc(-c2ccc(C(=O)O)c(F)c2)sc1C | – | -0.954%
24 | CC(C)(C(=O)NCC(F)(F)C(F)(F)F)C(=O)N[C@@H]1C(=O)Nc2ccccc2-c2ccccc21 | 10.9 µM (active) | –
25 | CCOC(=O)C(=O)CCCCCCl | – | 17.6%
26 | O=S(c1cc(Cl)cc(Cl)c1O)c1cc(Cl)cc(Cl)c1O | – | -1.36%
27 | Cn1c(Nc2ccc(C(F)(F)F)cc2)nc2cc(Oc3ccnc(-c4ncc(C(F)(F)F)[nH]4)c3)ccc21 | – | -3.4%
28 | Cc1ccc(-c2ncn(-c3ccc(Nc4nccc(-c5cccc(N6CCOCC6)c5)n4)cc3)n2)cn1 | – | -17.5%
29 | C[C@H](NC(=O)Cc1cc(F)cc(F)c1)C(=O)N[C@@H]1C(=O)N(C)c2ccccc2-c2ccccc21 | – | 15.8%
30 | CC(C)CCCC(C)CCCC(C)CCCCC(C)CCCC(C)CCCC(C)C (centres undefined) | – | -1.85%
31 | Cc1ccc(C(=O)Nc2cccc(C(F)(F)F)c2)cc1-c1ccc2nc(NCCN3CCOCC3)ncc2c1 | 12.2 µM (active) | –
32 | CCN1CCN(c2cc3c(cc2F)c(=O)c(C(=O)O)cn3C2CC2)CC1 | – | 31%
33 | COCCn1c2c([n+](Cc3cnccn3)c1C)C(=O)c1ccccc1C2=O | 0.0685 µM (active) | –
34 | S=C(NCc1ccc2c(c1)OCO2)N1CCN(c2ncnc3c2oc2ccccc23)CC1 | – | 11.5% [at 115 µM]
35 | C=C1C(=CC=C2CCC[C@]3(C)[C@@H]([C@H](C)C=C[C@H](C)C(C)C)CC[C@@H]23)C[C@@H](O)C[C@@H]1O | – | -11.4%
36 | CNC(=O)c1ccc(N2C(=S)N(c3ccc(C#N)c(C(F)(F)F)c3)C(=O)C2(C)C)cc1F | – | -8.19%
37 | COc1ccc2c(c1)c1c3n2CCN(C)C3=NCC1 | – | -2.17%
38 | Cn1c(=O)n(-c2ccc(C(C)(C)C#N)cc2)c2c3cc(-c4cnc5ccccc5c4)ccc3ncc21 | 0.0685 µM (active) | –
39 | CCOc1cc(NC(C)=O)ccc1C(=O)OC | – | 8.52%

From PubChem BioAssay (NCATS)
